# Publication PMC8384837, “Expanding the binding specificity for RNA recognition by a PUF domain”
# Substitutions are numbered along the chain they refer to.
# Experiments:
# Assay in all cases: yeast three-hybrid, YBZ-1, SC-Leu-His + 0.5 mM 3-AT, 4 days
# Settings in all cases: tags: N-Gal4 AD-HA kept; label: inside an RPR1-promoter hybrid RNA with tandem MS2 sites; ssRNA
# PUM1 PUF domain R2-ARP = PUM1 PUF domain R2-ARP (Homo sapiens, UniProt Q14671 828-1176, N899A;Y900R;Q903P)
# Summary of the method: (§1)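 Pumilio-1 PUF domain libraries, randomized at the three base-contacting residues of each repeat, were co-expressed with matching RNA elements from a centromeric plasmid in strain YBZ-1, which carries a LexA–MS2 coat fusion and a HIS3 reporter. Transformants grew for four days on SC-Leu (input) or on SC-Leu-His + 0.5 mM 3-AT (selection), and the repeat regions were PCR-amplified and Illumina-sequenced. The interaction score is the log change in variant frequency from input to selection. That logarithm is base 2, with a pseudocount of 1 where a variant was absent.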
# PUM1 PUF domain R7-NRR = PUM1 PUF domain R7-NRR (Homo sapiens, UniProt Q14671 828-1176, S1079N;N1080R;E1083R)
# Summary of the method: as §1
# PUM1 PUF domain R6-CFH = biological target: T1, PUM1 PUF domain R6-CFH (Homo sapiens, UniProt Q14671 828-1176, N1043C;Y1044F;Q1047H)
# T1 sequence: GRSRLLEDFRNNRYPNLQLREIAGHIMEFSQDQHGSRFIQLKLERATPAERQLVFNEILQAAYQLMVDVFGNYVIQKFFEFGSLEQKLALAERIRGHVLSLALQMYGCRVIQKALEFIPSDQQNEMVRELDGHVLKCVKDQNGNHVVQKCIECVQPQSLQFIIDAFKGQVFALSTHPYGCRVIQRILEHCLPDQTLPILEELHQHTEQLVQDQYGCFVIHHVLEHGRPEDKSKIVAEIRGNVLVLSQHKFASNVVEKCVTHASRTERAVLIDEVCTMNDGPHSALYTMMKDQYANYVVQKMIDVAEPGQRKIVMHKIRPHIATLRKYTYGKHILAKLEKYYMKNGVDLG
# Summary of the method: as §1
# PUM1 PUF domain R3-RTF = PUM1 PUF domain R3-RTF (Homo sapiens, UniProt Q14671 828-1176, C935R;R936T;Q939F)
# Sequence of PUM1 PUF domain R3-RTF (Q14671 828-1176 C935R/R936T/Q939F): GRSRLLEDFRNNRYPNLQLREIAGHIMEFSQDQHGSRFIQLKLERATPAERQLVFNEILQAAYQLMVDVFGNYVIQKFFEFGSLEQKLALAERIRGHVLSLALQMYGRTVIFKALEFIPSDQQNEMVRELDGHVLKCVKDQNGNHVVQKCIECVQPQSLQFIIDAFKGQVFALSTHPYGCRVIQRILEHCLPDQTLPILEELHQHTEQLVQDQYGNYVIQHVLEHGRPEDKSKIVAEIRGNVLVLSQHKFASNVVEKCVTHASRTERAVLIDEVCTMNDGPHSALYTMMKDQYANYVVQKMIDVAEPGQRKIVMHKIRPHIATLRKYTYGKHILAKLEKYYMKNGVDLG
# Summary of the method: as §1
# PUM1 PUF domain R3-FWG = PUM1 PUF domain R3-FWG (Homo sapiens, UniProt Q14671 828-1176, C935F;R936W;Q939G)
# Summary of the method: as §1
# PUM1 PUF domain R5-KTL = PUM1 PUF domain R5-KTL (Homo sapiens, UniProt Q14671 828-1176, C1007K;R1008T;Q1011L)
# Sequence of PUM1 PUF domain R5-KTL (Q14671 828-1176 C1007K/R1008T/Q1011L): as the sequence (Q14671 828-1176 C935R/R936T/Q939F) above, with R108C, T109R, F112Q, C180K, R181T, Q184L counted along it
# Summary of the method: as §1
# PUM1 PUF domain R5-KRD = PUM1 PUF domain R5-KRD (Homo sapiens, UniProt Q14671 828-1176, C1007K;Q1011D)
# Sequence of PUM1 PUF domain R5-KRD (Q14671 828-1176 C1007K/Q1011D): as the sequence (Q14671 828-1176 C935R/R936T/Q939F) above, with R108C, T109R, F112Q, C180K, Q184D counted along it
# Summary of the method: as §1
# PUM1 PUF domain R5-KQV = PUM1 PUF domain R5-KQV (Homo sapiens, UniProt Q14671 828-1176, C1007K;R1008Q;Q1011V)
# Sequence of PUM1 PUF domain R5-KQV (Q14671 828-1176 C1007K/R1008Q/Q1011V): as the sequence (Q14671 828-1176 C935R/R936T/Q939F) above, with R108C, T109R, F112Q, C180K, R181Q, Q184V counted along it
# Summary of the method: as §1
# PUM1 PUF domain R5-LWV = PUM1 PUF domain R5-LWV (Homo sapiens, UniProt Q14671 828-1176, C1007L;R1008W;Q1011V)
# Sequence of PUM1 PUF domain R5-LWV (Q14671 828-1176 C1007L/R1008W/Q1011V): as the sequence (Q14671 828-1176 C935R/R936T/Q939F) above, with R108C, T109R, F112Q, C180L, R181W, Q184V counted along it
# Summary of the method: as §1
# PUM1 PUF domain R5-AGR = PUM1 PUF domain R5-AGR (Homo sapiens, UniProt Q14671 828-1176, C1007A;R1008G;Q1011R)
# Summary of the method: as §1
# PUM1 PUF domain R5-ERC = PUM1 PUF domain R5-ERC (Homo sapiens, UniProt Q14671 828-1176, C1007E;Q1011C)
# Sequence of PUM1 PUF domain R5-ERC (Q14671 828-1176 C1007E/Q1011C): as the sequence (Q14671 828-1176 C935R/R936T/Q939F) above, with R108C, T109R, F112Q, C180E, Q184C counted along it
# Summary of the method: as §1
# PUM1 PUF domain R5-LHG = PUM1 PUF domain R5-LHG (Homo sapiens, UniProt Q14671 828-1176, C1007L;R1008H;Q1011G)
# Sequence of PUM1 PUF domain R5-LHG (Q14671 828-1176 C1007L/R1008H/Q1011G): as the sequence (Q14671 828-1176 C935R/R936T/Q939F) above, with R108C, T109R, F112Q, C180L, R181H, Q184G counted along it
# Summary of the method: as §1
# PUM1 PUF domain R6-LYG = biological target: T2, PUM1 PUF domain R6-LYG (Homo sapiens, UniProt Q14671 828-1176, N1043L;Q1047G)
# T2 sequence: T1 sequence with C216L, F217Y, H220G
# Summary of the method: as §1
# PUM1 PUF domain R5-DWV = PUM1 PUF domain R5-DWV (Homo sapiens, UniProt Q14671 828-1176, C1007D;R1008W;Q1011V)
# Summary of the method: as §1
# PUM1 PUF domain R4-GCG = PUM1 PUF domain R4-GCG (Homo sapiens, UniProt Q14671 828-1176, N971G;H972C;Q975G)
# Summary of the method: as §1
# PUM1 PUF domain R7-QFY = PUM1 PUF domain R7-QFY (Homo sapiens, UniProt Q14671 828-1176, S1079Q;N1080F;E1083Y)
# Summary of the method: as §1
# PUM1 PUF domain R1-RLT = PUM1 PUF domain R1-RLT (Homo sapiens, UniProt Q14671 828-1176, S863R;R864L;Q867T)
# Sequence of PUM1 PUF domain R1-RLT (Q14671 828-1176 S863R/R864L/Q867T): as the sequence (Q14671 828-1176 C935R/R936T/Q939F) above, with S36R, R37L, Q40T, R108C, T109R, F112Q counted along it
# Summary of the method: as §1
# PUM1 PUF domain R7-TPG = PUM1 PUF domain R7-TPG (Homo sapiens, UniProt Q14671 828-1176, S1079T;N1080P;E1083G)
# Sequence of PUM1 PUF domain R7-TPG (Q14671 828-1176 S1079T/N1080P/E1083G): as the sequence (Q14671 828-1176 C935R/R936T/Q939F) above, with R108C, T109R, F112Q, S252T, N253P, E256G counted along it
# Summary of the method: as §1
# PUM1 PUF domain R7-GIV = PUM1 PUF domain R7-GIV (Homo sapiens, UniProt Q14671 828-1176, S1079G;N1080I;E1083V)
# Sequence of PUM1 PUF domain R7-GIV (Q14671 828-1176 S1079G/N1080I/E1083V): as the sequence (Q14671 828-1176 C935R/R936T/Q939F) above, with R108C, T109R, F112Q, S252G, N253I, E256V counted along it
# Summary of the method: as §1
# PUM1 PUF domain R1-KGN = PUM1 PUF domain R1-KGN (Homo sapiens, UniProt Q14671 828-1176, S863K;R864G;Q867N)
# Summary of the method: as §1
sequence,measurement,setting,value
GGCUAGAACUAGUGGAUCCCCCGGCGCCCGGCGGCUCGAGCCCGGGUAAGUGUAAAAAGUCUGCAUGCCGCCGGGCGCCAUGCCUGCAGGUCGACUCUAGAAAACAUG,binding signal,PUM1 PUF domain R2-ARP,4.42 log2 enrichment (interaction score)
GGCUAGAACUAGUGGAUCCCCCGGCGCCCGGCGGCUCGAGCCCGGGUAAGUCUAAAUAGUCUGCAUGCCGCCGGGCGCCAUGCCUGCAGGUCGACUCUAGAAAACAUG,binding signal,PUM1 PUF domain R7-NRR,4.05 log2 enrichment (interaction score)
GGCUAGAACUAGUGGAUCCCCCGGCGCCCGGCGGCUCGAGCCCGGGUAAGUGAAAAUAGUCUGCAUGCCGCCGGGCGCCAUGCCUGCAGGUCGACUCUAGAAAACAUG,binding signal,PUM1 PUF domain R6-CFH,4.34 log2 enrichment (interaction score)
GGCUAGAACUAGUGGAUCCCCCGGCGCCCGGCGGCUCGAGCCCGGGUAAGUGUAAUUAGUCUGCAUGCCGCCGGGCGCCAUGCCUGCAGGUCGACUCUAGAAAACAUG,binding signal,PUM1 PUF domain R3-RTF,2.83 log2 enrichment (interaction score)
same,binding signal,PUM1 PUF domain R3-FWG,4.85 log2 enrichment (interaction score)
GGCUAGAACUAGUGGAUCCCCCGGCGCCCGGCGGCUCGAGCCCGGGUAAGUGUUAAUAGUCUGCAUGCCGCCGGGCGCCAUGCCUGCAGGUCGACUCUAGAAAACAUG,binding signal,PUM1 PUF domain R5-KTL,1.72 log2 enrichment (interaction score)
same,binding signal,PUM1 PUF domain R5-KRD,4.94 log2 enrichment (interaction score)
same,binding signal,PUM1 PUF domain R5-KQV,2.42 log2 enrichment (interaction score)
same,binding signal,PUM1 PUF domain R5-LWV,2.42 log2 enrichment (interaction score)
same,binding signal,PUM1 PUF domain R5-AGR,0.84 log2 enrichment (interaction score)
GGCUAGAACUAGUGGAUCCCCCGGCGCCCGGCGGCUCGAGCCCGGGUAAGUGUAAAUAGUCUGCAUGCCGCCGGGCGCCAUGCCUGCAGGUCGACUCUAGAAAACAUG,binding signal,PUM1 PUF domain R5-ERC,2.93 log2 enrichment (interaction score)
same,binding signal,PUM1 PUF domain R5-LHG,2.63 log2 enrichment (interaction score)
same,binding signal,PUM1 PUF domain R6-LYG,4.49 log2 enrichment (interaction score)
same,binding signal,PUM1 PUF domain R5-DWV,2.8 log2 enrichment (interaction score)
same,binding signal,PUM1 PUF domain R4-GCG,2.71 log2 enrichment (interaction score)
same,binding signal,PUM1 PUF domain R5-AGR,0.53 log2 enrichment (interaction score)
same,binding signal,PUM1 PUF domain R7-QFY,4.21 log2 enrichment (interaction score)
same,binding signal,PUM1 PUF domain R3-FWG,4.7 log2 enrichment (interaction score)
same,binding signal,PUM1 PUF domain R6-CFH,2.76 log2 enrichment (interaction score)
GGCUAGAACUAGUGGAUCCCCCGGCGCCCGGCGGCUCGAGCCCGGGUAAGUGUAAAUGGUCUGCAUGCCGCCGGGCGCCAUGCCUGCAGGUCGACUCUAGAAAACAUG,binding signal,PUM1 PUF domain R1-RLT,3.03 log2 enrichment (interaction score)
GGCUAGAACUAGUGGAUCCCCCGGCGCCCGGCGGCUCGAGCCCGGGUAAGUUUAAAUAGUCUGCAUGCCGCCGGGCGCCAUGCCUGCAGGUCGACUCUAGAAAACAUG,binding signal,PUM1 PUF domain R7-TPG,4.42 log2 enrichment (interaction score)
same,binding signal,PUM1 PUF domain R7-GIV,2.42 log2 enrichment (interaction score)
same,binding signal,PUM1 PUF domain R7-QFY,2.24 log2 enrichment (interaction score)
GGCUAGAACUAGUGGAUCCCCCGGCGCCCGGCGGCUCGAGCCCGGGUAAGUGUAAAUCGUCUGCAUGCCGCCGGGCGCCAUGCCUGCAGGUCGACUCUAGAAAACAUG,binding signal,PUM1 PUF domain R1-RLT,4.76 log2 enrichment (interaction score)
GGCUAGAACUAGUGGAUCCCCCGGCGCCCGGCGGCUCGAGCCCGGGUAAGUGUAAAUUGUCUGCAUGCCGCCGGGCGCCAUGCCUGCAGGUCGACUCUAGAAAACAUG,binding signal,PUM1 PUF domain R1-RLT,4.16 log2 enrichment (interaction score)
same,binding signal,PUM1 PUF domain R1-KGN,4.31 log2 enrichment (interaction score)
GGCUAGAACUAGUGGAUCCCCCGGCGCCCGGCGGCUCGAGCCCGGGUAAGUGUACAUAGUCUGCAUGCCGCCGGGCGCCAUGCCUGCAGGUCGACUCUAGAAAACAUG,binding signal,PUM1 PUF domain R4-GCG,1.07 log2 enrichment (interaction score)
GGCUAGAACUAGUGGAUCCCCCGGCGCCCGGCGGCUCGAGCCCGGGUAAGUGUAUAUAGUCUGCAUGCCGCCGGGCGCCAUGCCUGCAGGUCGACUCUAGAAAACAUG,binding signal,PUM1 PUF domain R4-GCG,2.61 log2 enrichment (interaction score)
GGCUAGAACUAGUGGAUCCCCCGGCGCCCGGCGGCUCGAGCCCGGGUAAGUGUGAAUAGUCUGCAUGCCGCCGGGCGCCAUGCCUGCAGGUCGACUCUAGAAAACAUG,binding signal,PUM1 PUF domain R5-ERC,3.21 log2 enrichment (interaction score)
same,binding signal,PUM1 PUF domain R5-LHG,4.33 log2 enrichment (interaction score)
same,binding signal,PUM1 PUF domain R5-KRD,1.06 log2 enrichment (interaction score)
same,binding signal,PUM1 PUF domain R5-LWV,1.82 log2 enrichment (interaction score)
same,binding signal,PUM1 PUF domain R5-DWV,3.79 log2 enrichment (interaction score)
GGCUAGAACUAGUGGAUCCCCCGGCGCCCGGCGGCUCGAGCCCGGGUAAGUGUCAAUAGUCUGCAUGCCGCCGGGCGCCAUGCCUGCAGGUCGACUCUAGAAAACAUG,binding signal,PUM1 PUF domain R5-ERC,1.33 log2 enrichment (interaction score)
same,binding signal,PUM1 PUF domain R5-KTL,2.84 log2 enrichment (interaction score)
same,binding signal,PUM1 PUF domain R5-LHG,1.75 log2 enrichment (interaction score)
same,binding signal,PUM1 PUF domain R5-KRD,6.86 log2 enrichment (interaction score)
same,binding signal,PUM1 PUF domain R5-KQV,5.39 log2 enrichment (interaction score)
same,binding signal,PUM1 PUF domain R5-AGR,3.47 log2 enrichment (interaction score)
GGCUAGAACUAGUGGAUCCCCCGGCGCCCGGCGGCUCGAGCCCGGGUAAGUGUAAGUAGUCUGCAUGCCGCCGGGCGCCAUGCCUGCAGGUCGACUCUAGAAAACAUG,binding signal,PUM1 PUF domain R3-FWG,7.02 log2 enrichment (interaction score)
